# Source: ChEMBL document CHEMBL3433997, “St. Jude Leishmania screening dataset” (2016)
# Biological target: Hexose transporter 1 (Plasmodium falciparum) (UniProt O97467)
# Assay: ST_JUDE_LEISH: Cytotoxicity at 2uM final concentration against transgenic Leishmania Mexicana promastigotes LmPfHT that are glucose transport deficient and complemented with the Plasmodium falciparum hexose transporter. Activity is measured by DNA content using SYBR green in vitro
# Assay type: functional
row,SMILES,inhibition [%]
1,COc1ccc(CN2CCCN(Cc3cccc(C(=O)Nc4ccc(C)c(F)c4)c3)CC2)cc1,-1.26
2,CCC[C@@H]([C@@H](CC1CCC(C)CC1)C(=O)N[C@@H](CCCCNC(=O)c1ccccn1)C(=O)Nc1nccs1)N(O)C=O (stereo not given in full),4.29
3,COc1cc(Cc2c(C)nc3nc(N)nc(N)c3c2C)c(Br)c(OC)c1OC,8.22
4,O=C(/C=C/c1ccccc1Cl)Nc1ccc(Br)c(OCCN2CCCCC2)c1,2.16
5,COCCn1c(-c2cccc(Cl)c2)nn(-c2ccc([N+](=O)[O-])cc2Cl)c1=S,6.65
6,Oc1cc(Nc2ccnc3cc(-c4cccc(CN5CCOCC5)c4)ccc23)c(F)cc1Cl,4.48
7,CC(C)C[C@@H](NC(=O)OC(C)(C)C)C(=O)Nc1ccc(Cc2ccc(NC(=O)[C@@H](CC(C)C)NC(=O)OC(C)(C)C)cc2)cc1,3.72
8,c1ccc(CN2CCC(NCc3ccccc3-c3cccc(CNCc4ccc5c(c4)OCO5)c3)CC2)cc1,-0.36
9,NCC1CCCN1Cc1ccc(-c2ccc(-c3nc4cc(F)ccc4[nH]3)cc2)cc1 (stereo not given),5.64
10,CCN(CC)CCNc1ccnc2[nH]c3ccc(C)cc3c12,0.18
11,FC(F)(F)c1ccccc1OCc1cc(-c2ccncc2)c(COc2ccccc2C(F)(F)F)cc1C1=CCNCC1,2.17
12,COc1ccc2nccc(N3CCC(NCCNCc4ccc5c(n4)NC(=O)CO5)C3)c2n1 (stereo not given),1.28
13,CC1(C)NC(N)=NC(=N)N1OCc1ccc(-c2ccccc2)cc1,5.93
14,CC(C)(C)OC(=O)n1cc(C2CCN(CCCC34CCCc5cccc(c53)NC4=O)CC2)c2ccncc21 (stereo not given),-0.01
15,O=C(NNC(=O)c1ccc(CN2CCC(c3nc4ccccc4[nH]3)CC2)cc1)Nc1ccc(Oc2ccccc2)cc1,2.34
16,COc1ccc(CN2CCN(C(=O)c3cccs3)CC2)c(O)c1,11.1
17,N/C(=N\c1cccc(Cc2ccccc2)n1)NCc1ccccc1,-1.19
18,CC(C)N1CCN(C(CN2CCN(CCCOc3cccc4ccccc34)CC2)c2ccc(F)cc2)CC1 (stereo not given),0.92
19,O=C(NCCCCCN1CCC(c2c[nH]c3ccccc23)CC1)Nc1cccc(I)c1,12.6
20,Cc1nccn1Cc1cc(C(C)(C)C)c(O)c(C(C)(C)C)c1,2.22
21,N#Cc1ccc(N(CCNS(=O)(=O)c2cc(Br)c(Cl)s2)Cc2ccccc2C(F)(F)F)cc1C(F)(F)F,0.82
22,O=C(CSc1nnc(O)n1Cc1ccccc1)Nc1ccccc1-c1ccccc1,6.12
23,NS(=O)(=O)c1ccc(Nc2nccc(-c3c(-c4cccc(NC(=O)c5c(F)cccc5F)c4)nn4ccccc34)n2)cc1,14.8
24,Cc1cccc2nc(-c3ccc(-c4cccc(NC(=O)CN5CCN(C)CC5)c4)s3)[nH]c12,-1.13
25,COc1cc2nccc(Nc3cccc(Oc4ccccc4)c3)c2cc1OC,14.4
